Inconclusive results are not listed. The source made the active and inactive calls. The calls were made as follows, unless noted: active = hit-call score of the fitted dose curve at least 0.9, where 1 is the maximum; inconclusive = response in the unintended direction; inactive = score below 0.9.
Assays:
[1] = read-out: Glyceraldehyde-3-phosphate dehydrogenase (Homo sapiens) (UniProt P04406); assay: CLD_GAPDH_6hr: CellzDirect (CLD) Gene Expression Assay for Baseline Control (Glyceraldehyde 3-phosphate dehydrogenase) at 6 hours (AID 2283681);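 also: active means increased signal relative to DMSO vehicle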
Outline: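 Primary human hepatocytes from two donor preparations, dosed at multiple concentrations with 0.2% DMSO vehicle; GAPDH mRNA measured 6 h after dosing by chemiluminescent quantitative nuclease protection assay (qNPA) on denatured lysates. Serves as background control; cytotoxicity annotated by morphology.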

[2] = read-out: xenobiotic metabolism (CYP1A2), CYP1A2 (gene 1544); assay: CLD_CYP1A2_24hr: CellzDirect (CLD) Gene Expression Assay for xenobiotic metabolism (CYP1A2) at 24 hours (AID 2283683)
Outline: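 Primary human hepatocytes from two donor preparations dosed daily with multiple concentrations of chemical, 0.2% DMSO vehicle. CYP1A2 mRNA at 24 h quantified by qNPA chemiluminescence; gain of signal analyzed relative to DMSO. Cytotoxicity flagged by phase-contrast morphology.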

[3] = read-out: ABC Transporter (ABCB1), ABCB1 (gene 5243); assay: CLD_ABCB1_24hr: CellzDirect (CLD) Gene Expression Assay for ABC Transporter (ABCB1) at 24 hours (AID 2283684)
Outline: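 Primary human hepatocytes, two donor preparations, dosed daily with fresh solutions; vehicle 0.2% DMSO; harvested at 24 h. ABCB1 mRNA measured by quantitative nuclease protection assay (chemiluminescence); morphology-based cytotoxicity annotated.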

[4] = read-out: Cytochrome P450 2C19 (Homo sapiens) (UniProt P33261); assay: CLD_CYP2C19_24hr: CellzDirect (CLD) Gene Expression Assay for xenobiotic metabolism (CYP2C19) at 24 hours (AID 2283687);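 also: activity means mRNA induction above DMSO vehicle baseline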
Outline: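 Primary human hepatocytes (two donor preparations) dosed daily with fresh test chemical in 0.2% DMSO vehicle; CYP2C19 mRNA induction measured at 24 h by quantitative nuclease protection assay with chemiluminescence, fitted for gain of signal versus DMSO.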

[5] = read-out: Cytochrome P450 2C9 (Homo sapiens) (UniProt P11712); assay: CLD_CYP2C9_24hr: CellzDirect (CLD) Gene Expression Assay for xenobiotic metabolism (CYP2C9) at 24 hours (AID 2283688)
Outline: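 Primary human hepatocytes from two donor preparations, dosed daily for two days at multiple concentrations; vehicle 0.2% DMSO. CYP2C9 mRNA induction at 24 h measured by qNPA chemiluminescence relative to DMSO; cytotoxicity annotated from morphology.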

[6] = read-out: Cytochrome P450 3A4 (Homo sapiens) (UniProt P08684); assay: CLD_CYP3A4_24hr: CellzDirect (CLD) Gene Expression Assay for xenobiotic metabolism (CYP3A4) at 24 hours (AID 2283689)
Outline: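 Primary human hepatocytes from two donors dosed daily with fresh compound for two days, 0.2% DMSO vehicle. CYP3A4 mRNA at 24 hr by qNPA chemiluminescence; gain-of-signal fit versus DMSO, cytotoxicity flagged by morphology.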

[7] = read-out: organic anion transporter (SLCO1B1), SLCO1B1 (gene 10599); assay: CLD_SLCO1B1_24hr: CellzDirect (CLD) Gene Expression Assay for organic anion transporter (SLCO1B1) at 24 hours (AID 2283690)
Outline: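 Primary human hepatocytes (two donor preparations) dosed daily for two days with chemicals at multiple concentrations, 0.2% DMSO vehicle. SLCO1B1 mRNA at 24 h measured by qNPA chemiluminescence; induction fitted relative to DMSO.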

[8] = read-out: Glyceraldehyde-3-phosphate dehydrogenase (Homo sapiens) (UniProt P04406); assay: CLD_GAPDH_24hr: CellzDirect (CLD) Gene Expression Assay for Baseline Control (Glyceraldehyde 3-phosphate dehydrogenase) at 24 hours (AID 2283692)
Outline: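 Primary human hepatocytes (two donor preparations) dosed daily for two days, 0.2% DMSO vehicle; GAPDH mRNA measured at 24 h by qNPA chemiluminescence as a background control, gain-of-signal fitted against DMSO.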

[9] = read-out: Cytochrome P450 3A4 (Homo sapiens) (UniProt P08684); assay: CLD_CYP3A4_48hr: CellzDirect (CLD) Gene Expression Assay for xenobiotic metabolism (CYP3A4) at 48 hours (AID 2283698)
Outline: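 Primary human hepatocytes from two donor preparations dosed daily for two days with multiple chemical concentrations, 0.2% DMSO vehicle. CYP3A4 mRNA at 48 h by quantitative nuclease protection assay, chemiluminescence, positive fit versus DMSO; cytotoxicity flagged morphologically.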

[10] = read-out: Cytochrome P450 2C9 (Homo sapiens) (UniProt P11712); assay: CLD_CYP2C9_48hr: CellzDirect (CLD) Gene Expression Assay for xenobiotic metabolism (CYP2C9) at 48 hours (AID 2283701; active = hit-call score of the fitted dose curve at least 0.9, where 1 is the maximum; inactive = score below 0.9)
Outline: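 Primary human hepatocytes (two donor preparations) dosed daily for two days with test chemicals, 0.2% DMSO vehicle; harvested at 48 h. mRNA induction quantified by qNPA chemiluminescence, fitted for gain of signal against DMSO baseline; cytotoxicity annotated from phase-contrast morphology.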

[11] = read-out: Broad substrate specificity ATP-binding cassette transporter ABCG2 (Homo sapiens) (UniProt Q9UNQ0); assay: CLD_ABCG2_48hr: CellzDirect (CLD) Gene Expression Assay for ABC Transporter (ABCG2) at 48 hours (AID 2283704);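 as to AC50: potency for induction of ABCG2 mRNA above the DMSO baseline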
Outline: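 Primary human hepatocytes from two donors, dosed daily for 2 days, 0.2% DMSO vehicle, several concentrations. ABCG2 mRNA at 48 h by qNPA chemiluminescence, gain fitted versus DMSO; cytotoxicity flagged by morphology.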

[12] = read-out: Glyceraldehyde-3-phosphate dehydrogenase (Homo sapiens) (UniProt P04406); assay: CLD_GAPDH_48hr: CellzDirect (CLD) Gene Expression Assay for Baseline Control (Glyceraldehyde 3-phosphate dehydrogenase) at 48 hours (AID 2283706);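 also: active means higher GAPDH mRNA than DMSO vehicle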
Outline: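 Primary human hepatocytes dosed daily for two days with fresh chemical at multiple concentrations, 0.2% DMSO vehicle; GAPDH mRNA measured at 48 h by quantitative nuclease protection assay with chemiluminescence, fitted upward relative to DMSO as background control.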

[13] = read-out: organic anion transporter (SLCO1B1), SLCO1B1 (gene 10599); assay: CLD_SLCO1B1_48hr: CellzDirect (CLD) Gene Expression Assay for organic anion transporter (SLCO1B1) at 48 hours (AID 2283707)
Outline: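 Primary human hepatocytes from two donor preparations dosed daily for two days with multiple concentrations, 0.2% DMSO vehicle. SLCO1B1 mRNA at 48 h by quantitative nuclease protection assay, chemiluminescence; gain-of-signal fitted versus DMSO.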

[14] = read-out: alkyl and aryl transferase (GSTA2), GSTA2 (gene 2939); assay: CLD_GSTA2_48hr: CellzDirect (CLD) Gene Expression Assay for alkyl and aryl transferase (GSTA2) at 48 hours (AID 2283708);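 also: active means mRNA induction above DMSO vehicle baseline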
Outline: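 Primary human hepatocytes dosed daily for two days (0.2% DMSO vehicle), harvested at 48 h. GSTA2 mRNA induction measured by quantitative nuclease protection assay with chemiluminescent imaging, fitted for gain of signal relative to DMSO.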

[15] = read-out: HMG-CoA synthase (HMGCS2), HMGCS2 (gene 3158); assay: CLD_HMGCS2_6hr: CellzDirect (CLD) Gene Expression Assay for HMG-CoA synthase (HMGCS2) at 6 hours (AID 2283682);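 also: actives raise HMGCS2 transcript above the 0.2% DMSO vehicle baseline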
Outline: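 Primary human hepatocytes dosed daily with fresh chemical, 0.2% DMSO vehicle; HMGCS2 mRNA measured at 6 h by qNPA chemiluminescence. Gain of signal fitted against DMSO; cytotoxicity flagged from phase-contrast morphology.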

[16] = read-out: HMG-CoA synthase (HMGCS2), HMGCS2 (gene 3158); assay: CLD_HMGCS2_24hr: CellzDirect (CLD) Gene Expression Assay for HMG-CoA synthase (HMGCS2) at 24 hours (AID 2283691)
Outline: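 Primary human hepatocytes from two donor preparations, dosed daily with fresh solutions; vehicle 0.2% DMSO, 24 h harvest. HMGCS2 mRNA quantified by qNPA with S1 nuclease digestion and chemiluminescence; gain fitted versus DMSO, cytotoxicity annotated by morphology.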

[17] = read-out: xenobiotic metabolism (CYP1A1), CYP1A1 (gene 1543); assay: CLD_CYP1A1_48hr: CellzDirect (CLD) Gene Expression Assay for xenobiotic metabolism (CYP1A1) at 48 hours (AID 2283705)
Outline: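 Primary human hepatocytes from two donors dosed daily for two days at multiple concentrations, 0.2% DMSO vehicle; CYP1A1 mRNA induction at 48 h by qNPA chemiluminescence. Cytotoxicity noted by phase-contrast morphology.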

[18] = read-out: glucuronosyltransferase (UGT1A1), UGT1A1 (gene 54658); assay: CLD_UGT1A1_24hr: CellzDirect (CLD) Gene Expression Assay for glucuronosyltransferase (UGT1A1) at 24 hours (AID 2283696)
Outline: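 Primary human hepatocytes from two donor preparations were dosed (0.2% DMSO vehicle) and harvested at 24 h; UGT1A1 mRNA induction was quantified by chemiluminescent qNPA, fitted as gain relative to DMSO.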

[19] = read-out: xenobiotic metabolism (CYP1A2), CYP1A2 (gene 1544); assay: CLD_CYP1A2_48hr: CellzDirect (CLD) Gene Expression Assay for xenobiotic metabolism (CYP1A2) at 48 hours (AID 2283703)
Outline: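 Primary human hepatocytes from two donor preparations were dosed daily for two days at multiple concentrations in 0.2% DMSO vehicle. CYP1A2 mRNA was measured at 48 hours by chemiluminescent quantitative nuclease protection assay, with gain of signal fitted versus DMSO and cytotoxicity annotated from morphology.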

Measured: AC50

Sequence of Broad substrate specificity ATP-binding cassette transporter ABCG2 (Homo sapiens) (Q9UNQ0 whole entry, looked up): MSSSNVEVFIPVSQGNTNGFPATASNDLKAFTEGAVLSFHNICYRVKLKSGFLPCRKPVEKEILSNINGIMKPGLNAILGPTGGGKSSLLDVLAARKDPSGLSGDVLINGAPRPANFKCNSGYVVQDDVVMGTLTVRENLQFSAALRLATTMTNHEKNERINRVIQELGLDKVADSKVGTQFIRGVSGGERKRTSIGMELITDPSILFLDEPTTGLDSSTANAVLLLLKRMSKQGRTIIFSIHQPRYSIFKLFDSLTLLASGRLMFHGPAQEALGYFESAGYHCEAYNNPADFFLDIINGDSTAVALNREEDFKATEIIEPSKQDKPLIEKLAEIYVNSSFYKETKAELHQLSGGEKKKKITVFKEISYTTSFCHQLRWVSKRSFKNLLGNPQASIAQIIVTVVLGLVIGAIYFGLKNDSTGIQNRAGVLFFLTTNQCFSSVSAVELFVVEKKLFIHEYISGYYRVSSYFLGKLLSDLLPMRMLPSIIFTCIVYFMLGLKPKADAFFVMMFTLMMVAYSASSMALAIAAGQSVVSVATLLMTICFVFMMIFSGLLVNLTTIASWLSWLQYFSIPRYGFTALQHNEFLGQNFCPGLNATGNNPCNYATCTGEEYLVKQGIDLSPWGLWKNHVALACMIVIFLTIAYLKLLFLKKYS
Sequence of Cytochrome P450 3A4 (Homo sapiens) (P08684 whole entry, looked up): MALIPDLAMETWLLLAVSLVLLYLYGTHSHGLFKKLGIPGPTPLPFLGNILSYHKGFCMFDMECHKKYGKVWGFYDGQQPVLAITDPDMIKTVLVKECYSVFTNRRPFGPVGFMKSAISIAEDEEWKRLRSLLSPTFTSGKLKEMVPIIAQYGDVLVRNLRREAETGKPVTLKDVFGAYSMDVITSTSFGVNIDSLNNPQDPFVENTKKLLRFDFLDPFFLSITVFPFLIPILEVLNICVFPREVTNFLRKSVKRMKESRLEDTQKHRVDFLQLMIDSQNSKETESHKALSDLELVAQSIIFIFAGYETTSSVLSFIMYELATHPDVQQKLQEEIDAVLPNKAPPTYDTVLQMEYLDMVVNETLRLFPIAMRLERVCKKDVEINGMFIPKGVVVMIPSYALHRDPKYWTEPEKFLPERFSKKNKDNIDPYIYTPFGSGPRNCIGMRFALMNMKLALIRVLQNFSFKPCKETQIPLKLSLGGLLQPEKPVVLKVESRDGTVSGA
Sequence of Glyceraldehyde-3-phosphate dehydrogenase (Homo sapiens) (P04406 whole entry, looked up): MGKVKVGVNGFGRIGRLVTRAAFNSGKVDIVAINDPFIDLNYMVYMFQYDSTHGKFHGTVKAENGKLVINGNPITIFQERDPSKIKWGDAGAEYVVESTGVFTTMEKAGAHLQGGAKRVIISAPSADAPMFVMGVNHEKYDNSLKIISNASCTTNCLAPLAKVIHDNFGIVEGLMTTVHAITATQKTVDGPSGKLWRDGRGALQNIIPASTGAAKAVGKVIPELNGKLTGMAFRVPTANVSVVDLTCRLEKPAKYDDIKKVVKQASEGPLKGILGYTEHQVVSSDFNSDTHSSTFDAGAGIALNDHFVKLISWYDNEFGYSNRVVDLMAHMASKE
Sequence of Cytochrome P450 2C19 (Homo sapiens) (P33261 whole entry, looked up): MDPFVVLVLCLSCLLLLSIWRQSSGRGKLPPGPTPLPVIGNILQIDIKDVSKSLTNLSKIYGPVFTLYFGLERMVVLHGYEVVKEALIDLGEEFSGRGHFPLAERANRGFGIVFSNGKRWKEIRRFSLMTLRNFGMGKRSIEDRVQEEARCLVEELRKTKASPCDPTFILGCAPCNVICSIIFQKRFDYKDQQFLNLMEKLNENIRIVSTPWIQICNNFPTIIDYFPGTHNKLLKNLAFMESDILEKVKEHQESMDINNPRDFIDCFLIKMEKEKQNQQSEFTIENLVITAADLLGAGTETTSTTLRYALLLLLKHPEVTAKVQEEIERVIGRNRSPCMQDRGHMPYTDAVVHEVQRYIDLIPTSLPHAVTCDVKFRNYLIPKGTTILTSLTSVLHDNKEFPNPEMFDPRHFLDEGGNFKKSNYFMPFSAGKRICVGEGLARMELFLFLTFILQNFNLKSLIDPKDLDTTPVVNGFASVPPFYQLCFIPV

CCCN(CCC)C(=O)SCC
inactive: [1] | [2] | [3] | [4] | [5] | [6] | [7] | [8] | [9] | [10] | [11] | [12] | [13] | [14]

COC(=O)c1c(Cl)nn(C)c1S(=O)(=O)NC(=O)Nc1nc(OC)cc(OC)n1
active: [2] 0.797 µM | [6] 4.62 µM | [9] 6.72 µM
inactive: [1] | [15] | [16] | [8] | [10] | [17] | [12] | [14]

C=CCOC(Cn1ccnc1)c1ccc(Cl)cc1Cl (stereo not drawn)
inactive: [1] | [15] | [12]
active: [11] 34.9 µM | [17] 3.84 µM | [14] 36.7 µM

Cc1nn(C)c(Oc2ccccc2)c1C=NOCc1ccc(C(=O)OC(C)(C)C)cc1
inactive: [1] | [4] | [6] | [18] | [9] | [11] | [17] | [12] | [14]
active: [2] 37.4 µM

CCC(O)=C1C(=O)CC(C(=O)O)CC1=O (stereo not drawn)
inactive: [1] | [15] | [5] | [7] | [8] | [19] | [11] | [17] | [12] | [13]

CCCCC(CC)COC(=O)c1ccccc1C(=O)O (stereo not drawn)
inactive: [1] | [15] | [2] | [5] | [7] | [16] | [8] | [10] | [17] | [12] | [13] | [14]

Source: PubChem BioAssay (EPA / NIEHS)
